# According to PubChem BioAssay (NCI):
# About 83,000 compounds went through this panel and 20% of them were active in at least one assay; those are over-represented in the sample as a whole.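 Each cell line was grown in a 96-well plate and treated with one concentration of compound for 48 hours. Values below 10 were considered active.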 Values without a mark were called inactive. Calls of active or inactive are those of the source.
# Columns and labels:
# Assay in all cases: NCI-60 one-dose screen, 48 h (100 = growth as untreated, 0 = no growth, -100 = all killed)
# Details in all cases: 10 µM unless noted
# DU-145 prostate = tested on: DU-145 prostate
# K-562 leukemia = tested on: K-562 leukemia
# MALME-3M melanoma = tested on: MALME-3M melanoma
# MDA-MB-231 breast = tested on: MDA-MB-231 breast
# RXF 393 renal = tested on: RXF 393 renal
# SF-268 CNS = tested on: SF-268 CNS
# SF-295 CNS = tested on: SF-295 CNS
# SF-539 CNS = tested on: SF-539 CNS
# UACC-257 melanoma = tested on: UACC-257 melanoma
# M14 melanoma = tested on: M14 melanoma
SMILES,growth (DU-145 prostate),growth (K-562 leukemia),growth (MALME-3M melanoma),growth (MDA-MB-231 breast),growth (RXF 393 renal),growth (SF-268 CNS),growth (SF-295 CNS),growth (SF-539 CNS),growth (UACC-257 melanoma),growth (M14 melanoma)
COc1ccc(C(=NNS(=O)(=O)c2ccc(C)cc2)c2ccccc2)cc1OC,103%,94.3%,87.7%,91.2%,105%,95.5%,87.7%,105%,96.5%,102%
O=C(CCCCCCNC(=O)c1csc(Br)n1)NO,26.7%,13.8%,8.89% (active),50.2%,3.36% (active),69.4%,52%,36.7%,18.4%,29.4%
Cn1cc(C2=C(c3coc4cc(Br)ccc34)C(=O)NC2=O)c2ccccc21,108%,27.4%,104%,87.8%,66.3%,83.5%,86.9%,69.5%,100%,68.7%
Clc1ccc2[nH]cc(-c3cncn3CCc3ccc4c(c3)OCO4)c2c1,86.3%,48.8%,75.5%,65.8%,54.7%,66.5%,58.4%,83.8%,57.5%,78.8%
O=C1[C@@H]2Cc3c([nH]c4ccccc34)[C@@H](c3ccc(Cl)cc3)N2C(=O)CN1C1CCN(Cc2c(F)cccc2F)CC1,49.2%,16.8%,88.8%,66.4%,44.4%,39.2%,41.4%,60.9%,51.1%,14.4%
N#Cc1nc(-c2ccc(Cl)cc2)oc1N1CCC(S(=O)(=O)N2CCOCC2)CC1,105%,101%,99.2%,94.7%,99.8%,96.6%,102%,93.6%,108%,107%
CCCCSC1=C(Cl)CN(c2ccccc2)C1=O,104%,91.6%,94.6%,98.2%,109%,106%,98.8%,97.3%,101%,103%
Cc1ccc(Nc2nc(SC(C)C)nc(-c3ccccc3)c2C#N)cc1,104%,103%,75.3%,82.1%,84.1%,82%,93.9%,84.3%,113%,116%
N#Cc1c(-c2cccs2)cc(-c2cnccn2)nc1SCC(=O)N/N=C/c1ccncc1,112%,96.1%,120%,102%,105%,106%,99.4%,97.6%,107%,110%
COc1cc(C(=O)c2cc(C(C)=O)c3cccc(C)n23)cc(OC)c1OC,68.3%,15.6%,46.2%,37.4%,46.6%,54%,17.9%,46.8%,56%,5.73% (active)
C/C(=N/N)c1nnn(-c2ccc(Br)cc2)c1C,108%,91.2%,102%,101%,103%,97.8%,94.2%,93.1%,105%,105%
CC1(C)CC[C@]2(C(=O)O)CC[C@]3(C)C(=CC[C@@H]4[C@@]5(C)CC[C@H](NOCCCN)C(C)(C)[C@@H]5CC[C@]43C)[C@@H]2C1,94.7%,46.4%,91.6%,92.4%,68.8%,100%,101%,86.4%,89.2%,94.7%
COc1ccc(-c2cc(-c3ccc(N4CCOCC4)cc3)n3c(n2)nc2ccccc23)cc1OC,91.2%,68.9%,93.3%,70.9%,72.8%,90.7%,100%,76.7%,97.7%,93.1%
CN1CCN(Cc2ccc(NC(=O)c3cncc(C#Cc4cnc5ccc(OCC(F)F)nn45)c3)cc2C(F)(F)F)CC1,-85.8% (active),0.0269% (active),-86.2% (active),-66.7% (active),-81% (active),-56.6% (active),-76.6% (active),-90.6% (active),-33.7% (active),-89% (active)
CC(C)(C)Nc1nc2c(OCCc3ccccc3)cccn2c1-c1cccc(Oc2ccccc2)c1,25.5%,15.7%,0.427% (active),17.7%,-8.9% (active),32.4%,6.47% (active),-0.94% (active),6.07% (active),18%
O=C(/C=C/c1cccc(F)c1)c1cccc(OCCCCOc2cccc(C(=O)/C=C/c3cccc(F)c3)c2)c1,107%,100%,101%,95.9%,107%,99.7%,105%,110%,105%,103%
CN1CCN(Cc2ccc(NC(=O)c3cncc(C#Cc4cnc(N)nc4)c3)cc2C(F)(F)F)CC1,34.4%,5.93% (active),-31.1% (active),-7.34% (active),26.4%,28.1%,33.1%,14.6%,22.1%,-19.3% (active)
C#Cc1cc(OC)c(C(=O)Nc2ccc(F)cc2C(=O)Nc2cccc(S(=O)(=O)C(F)(F)F)c2)cn1,46.8%,5.65% (active),-33.4% (active),-24.4% (active),-1.43% (active),-38.1% (active),-83.2% (active),-87.1% (active),55.7%,16.7%
COc1ccc(-c2c3c(cn2Cc2cccc(OC)c2)-c2oncc2CCC3)cc1,101%,85.6%,95.6%,101%,111%,99.5%,97%,97.8%,96.6%,91.6%
CCOC(=O)C(=O)Nc1ccc2c(ccn2C(=O)c2cccc(F)c2)c1,67.7%,101%,102%,107%,104%,99%,92%,91.5%,99.1%,95.3%
Cc1ccc2c(n1)C(=O)C(Cl)=C(Nc1ccc(C(=O)OC(C)(C)C)cc1)C2=O,97.9% [9.25 µM],0.658% [9.25 µM] (active),24% [9.25 µM],53.9% [9.25 µM],-19.3% [9.25 µM] (active),87.6% [9.25 µM],104% [9.25 µM],100% [9.25 µM],29.5% [9.25 µM],61.3% [9.25 µM]
COc1ccc([C@H]2C(=O)N(c3cc(OC)c(OC)c(OC)c3)[C@@H]2c2ccc(OC)c(O)c2)cc1,16.7%,9.93% (active),67.8%,17.5%,6.67% (active),29.1%,18.5%,-1.89% (active),58.1%,4.54% (active)
O=C1C(N2CCN(c3ccccc3)CC2)=C(Cl)C(=O)c2ncccc21,45.7%,6.19% (active),-1.87% (active),75.3%,27.8%,79.4%,103%,81.2%,55.4%,69.6%
O=C(CSc1nnc(-c2cccs2)n1-c1ccccc1)Nc1ccccc1,83.3%,49.6%,35.2%,76.4%,59.8%,60%,90.1%,60.7%,85.4%,88.2%
CN1CCN(c2ccc(Nc3nc(NCCNS(=O)(=O)c4ccccc4)c4sccc4n3)cc2)CC1,106%,84%,104%,102%,87.3%,79.6%,105%,95.4%,114%,106%
Cn1cc(-c2nc(N)nnc2-c2c[nH]c3ccc(Br)cc23)c2cc(F)ccc21,96.4%,56.4%,94.2%,90.2%,93.6%,86.9%,106%,95.1%,109%,102%
